Laboratory results reported in the supplement of paper PMC9925115.
Counter-ions that a name gives are not always drawn. ± gives the uncertainty stated by the source.

Experiments:
[1] = test system: FLX1; assay: cell viability z-score within plate (CellTiter-Glo), mean of 3 biological replicates; higher = higher viability relative to plate (less growth inhibition); details: 2 µM; time (hr): 120
Experimental: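 FLX1 fibrolamellar carcinoma cells (DNAJB1-PRKACA fusion), 600 cells/well in 384-well plates, treated with a Selleck kinase inhibitor library (L1200) at 2 uM for 5 days (120 hr); viability by CellTiter-Glo. A z-score was computed within each plate and averaged over three biological replicates.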

[2] = test system: FLX1 + dox-induced PRKAR1A G325D; assay: difference in log2 fold change of viability vs plate median (dox-induced PRKAR1A G325D minus uninduced); higher = compound less effective when PKA is inhibited; details: concentration: not stated (2 or 5 uM); 5 days
Experimental: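 For each plate a log2 fold change vs the plate median was derived, and the values without dox were subtracted from those with dox, averaged over three biological replicates.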

Compound | cell viability z-score within plate [1] | difference in log2 fold change of viability [2]
CSc1cccc(Nc2ncc3cc(-c4c(Cl)cccc4Cl)c(=O)n(C)c3n2)c1 | 0.169 ± 0.22 | -0.0582
O=C1Nc2ccccc2/C1=C1/Nc2ccccc2C1=O [Indirubin] | 1.02 ± 0.66 | 0.211
CCCCCCCCc1ccc(CCC(N)(CO)CO)cc1 [Fingolimod (FTY720) HCl] | 0.096 ± 0.62 | 0.301
COc1cc2ncnc(Nc3cccc(Cl)c3)c2cc1OC [AG-1478 (Tyrphostin AG-1478)] | -0.29 ± 0.52 | 0.0422
C[C@H](Nc1ncnc2nc[nH]c12)c1cc2cccc(Cl)c2c(=O)n1-c1ccccc1 [Duvelisib (IPI-145, INK1197)] | 0.585 ± 0.95 | -0.0226
CNC(=O)c1cc(COc2nnc(Nc3ccc(Cl)cc3)c3ccoc23)ccn1 [Telatinib] | -1.65 ± 1.2 | 0.0582
CN1CCC(COc2cnc(-c3cccc(Cn4nc(-c5cccc(C#N)c5)ccc4=O)c3)nc2)CC1 | -0.645 ± 0.46 | -0.973
CN1CCN(c2ccc3nc(-c4c(N)c5c(F)cccc5[nH]c4=O)[nH]c3c2)CC1 [Dovitinib (TKI-258, CHIR-258)] | 0.442 ± 0.46 | 0.0764
Nc1ccc(C(=O)Nc2cccc(-c3nc(N4CCOCC4)c4oc5ncccc5c4n3)c2)cn1 | 0.775 ± 0.24 | 0.262
CC(C)n1nc(-c2cc3cc(O)ccc3[nH]2)c2c(N)ncnc21 [Torkinib (PP242)] | -0.546 ± 0.32 | 0.611
COc1cccc(-c2cc(=O)c3ccccc3o2)c1N | 0.538 ± 0.2 | -0.103
NC(=O)c1ccc(N(C(N)=O)c2c(F)cccc2F)nc1-c1ccc(F)cc1F | -1.05 ± 0.15 | 0.256
